This is a sample that favours compounds with a hit; in the whole collection about 7.6% have one here.
VP16 counter = VP16 counterscreen qHTS for inhibitors of ROR gamma transcriptional activity; Drosophila S2 Gal4-VP16 UAS-luciferase, luminescence, 20 h; Potency, µM (top dose mostly 53.6 µM), inactives show top-dose activity, negative = inhibition, usual class: inhibitors; 3.5% of 310,000 active; AID 2546, 2010;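 also: Gal4-VP16 expression switched on by copper sulfate through the metallothionein promoter; potency is read from the fitted curve at half-maximal effect; % is scaled to controls: 0 for no effect and ±100 for the full control effect; nearly all actives have a fitted effect of over 50% in size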
ELG1 DNA repair = qHTS screen for small molecules that inhibit ELG1-dependent DNA repair in human embryonic kidney (HEK293T) cells expressing luciferase-tagged ELG1; HEK293T ELG1-luciferase reporter, luminescence, 16 h; DNA damage induced by 5-fluorouridine; Potency, µM (top dose mostly 46.1 µM), inactives show top-dose activity change, negative = inhibition, hits mostly inhibitors; 2.3% of 330,000 active; also: potency is read from the fitted curve at half-maximal effect; % is scaled to controls: 0 for no effect and ±100 for the full control effect; nearly all actives have a fitted effect of over 55% in size
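Step one: seed 2,000 cells per well. Step two: pin-transfer compound or DMSO alongside 5-fluorouridine. Step three: incubate 16 hr, 37 °C, 5% CO2. Step four: add ONE-Glo, wait 30 min, read luminescence.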
BRCA1 expr up = qHTS Assay to Identify Small Molecule Activators of BRCA1 Expression; MCF7-BRCA1-FFLuc reporter, luminescence, 48 h; response scale: scaled: vehicle 0%, 10 µM genistein 100%; AID 624202, 2012; Potency, µM (doses to about 46.1 µM), for the others: at the top dose activation, usual class: activators; 1.1% of 380,000 active; also: potency is read from the fitted curve at half-maximal effect; nearly all actives have a fitted effect of over 80% in size
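Reporter cells (MCF7, BRCA1 promoter-firefly luciferase) received library compounds across a concentration series for 48 h. End-point luminescence was measured and concentration-effect curves derived after normalization.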
RORg inh = qHTS for inhibitors of ROR gamma transcriptional activity; AID 2551, 2010; Nuclear receptor ROR-gamma (Mus musculus), P51450; Drosophila S2 Gal4-RORgamma UAS-luciferase reporter, 20 h; 5.4% of 310,000 active; Potency, µM (top dose mostly 53.6 µM), inactives show at the top dose activity change, negative = inhibition, usual class: inhibitors; also: potency is read from the fitted curve at half-maximal effect; % is scaled to controls: 0 for no effect and ±100 for the full control effect; nearly all actives have a fitted effect of over 60% in size
Target sequence (P51450 whole entry, looked up, the tested form may be a part): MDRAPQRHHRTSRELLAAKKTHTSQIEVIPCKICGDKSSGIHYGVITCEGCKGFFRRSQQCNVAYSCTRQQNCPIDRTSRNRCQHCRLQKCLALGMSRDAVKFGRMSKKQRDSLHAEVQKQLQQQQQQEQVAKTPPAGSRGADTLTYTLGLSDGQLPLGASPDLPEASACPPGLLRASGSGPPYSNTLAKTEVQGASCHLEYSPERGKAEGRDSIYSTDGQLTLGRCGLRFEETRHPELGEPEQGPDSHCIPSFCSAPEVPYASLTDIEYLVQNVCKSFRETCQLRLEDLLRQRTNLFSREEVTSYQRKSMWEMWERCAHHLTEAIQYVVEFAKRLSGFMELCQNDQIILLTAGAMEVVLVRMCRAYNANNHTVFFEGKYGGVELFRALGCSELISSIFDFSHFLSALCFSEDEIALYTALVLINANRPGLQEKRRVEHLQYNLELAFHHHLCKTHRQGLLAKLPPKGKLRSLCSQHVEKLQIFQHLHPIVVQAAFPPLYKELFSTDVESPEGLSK
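Using a luciferase readout, inhibitors were identified by reduced reporter activity in Drosophila cells coexpressing a copper-inducible Gal4–ROR gamma fusion and UAS-driven Photinus luciferase, incubated 20 hr after 700 uM copper sulfate.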
p53 reactivation = qHTS assay for re-activators of p53 using a Luc reporter; H1299 p53-A138V BP100-luciferase reporter, luminescence, 24 h; Potency, µM (top dose mostly 92.2 µM), for the others: at the highest dose activity change, positive = activation, usual class: activators; 0.063% of 320,000 active; also: potency is read from the fitted curve at half-maximal effect; % of control where 0% means no effect; nearly all actives have a fitted effect of over 45% in size
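H1299 (p53-null), stable ts p53-A138V + BP100-Luc; 1000 cells/well, Opti-MEM/10% FBS; cpd 4 pt, 1:5; 24 h, 37 deg C, 5% CO2; detection reagent 10 min RT; luminescence.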
Giardia kill = Small Molecules that selectively kill Giardia lamblia: qHTS. activity change, % at 7.66 µM, hits read low. 0.15% of 340,000 active. Giardia lamblia trophozoite viability. AID 540267, 2011; in the data active = activity change below about -80%; inconclusive = between about -30% and that limit;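 also: parasites exposed to compound for two days anaerobically before the ATP read; % is scaled to controls: 0 for no effect and ±100 for the full control effect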
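Each well holds 100 Giardia trophozoites and compound. After two days (48 hrs) at 37 deg C in anaerobic conditions, ATP is quantified by luminescence.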
Active calls of the source: *; u = inconclusive; x = no result given. Unless noted, calls follow the shape of the dose curve; as a rule, active = well fitted curve in the direction sought with a large enough effect; inconclusive = small, poorly fitted or top-dose-only effect, or another doubt; inactive = no such curve, though single readings can be large; an effect the other way counts as inactive or inconclusive.

SMILES | VP16 counter | ELG1 DNA repair | BRCA1 expr up | RORg inh | p53 reactivation | Giardia kill
CCc1ccccc1Nc1cc(C(=O)NCc2ccccn2)c2ccccc2n1 | 14% | u | -13% | 35% | 1% | 5
O=C(NCCCNC(=O)c1ccc(Cl)cc1Cl)c1ccco1 | 1% | -3% | -11% | -3% | 1% | 2
O=C(CSc1ccccc1F)Nc1ccc(N2CCOCC2)cc1 | x | u | 5.6µM* | x | u | -2
Cc1ccc(S(=O)(=O)Nc2ccc3c(c2)CC(=O)N([C@H](C)CO)C[C@H](C)[C@H](CN(C)Cc2ccc4c(c2)OCO4)O3)cc1 | x | -2% | -37% | x | 3% | 8
Cc1ccc(NC(=O)CCC(=O)N/N=C/c2cc([N+](=O)[O-])ccc2O)cc1 | 14µM* | u | -77% | 13µM* | 24% | -18
COc1ccc(-c2cnc3c(NC(C)=O)cc(-c4cc(F)ccc4OC)cn23)cc1OC | x | x | -50% | x | x | x
Cc1cc(N/N=C/c2cccc(Br)c2)nc2ccccc12 | u | u | u | 11µM* | u | 31
COC(=O)c1ccc2c(=O)n(NC(=O)C(c3ccccc3)c3ccccc3)c(=S)[nH]c2c1 | 16% | 26µM* | -11% | -25% | -6% | -7
O=C(c1nc2ccccc2[nH]1)c1ccccc1[N+](=O)[O-] | 9% | u | 11µM* | 18% | u | -14
COc1ccc(-c2cnc(C(O)c3ccc(-c4ccccc4)cc3)[nH]2)cc1 (configuration not stated) | x | x | -6% | x | x | x
COc1ccc(OC)c(-c2c3c([nH]c(=S)c2C#N)CCCC3)c1 | u | -10% | -15% | 16µM* | 0% | -23
O=C(Nc1cccc([N+](=O)[O-])c1)ONC1=NCCCCC1 | -1% | 7% | -5% | -6% | 3% | 8
CN1C(=O)C(CC(=O)O)S/C1=N\N=C\c1ccc(O)cc1O (configuration not stated) | 20µM* | 0% | -11% | u | 2% | 0
Cc1ccsc1/C=N/NC(=O)CSCc1ccc(Cl)cc1 | 10µM* | -14% | 2% | 11µM* | 2% | -21
Cc1c(C(=O)Nc2ccc(F)cc2)nnn1-c1cccc(C(F)(F)F)c1 | 16µM* | 5.8µM* | 16% | u | 3% | -5
Cc1ccc(C)c(NNC(N)=S)c1 | 18µM* | 10% | -3% | u | 6% | 3
COc1cc2c(cc1OC)CN(C(=O)c1ccc3[nH]c(C)c(C)c3c1)CC2 | -4% | -13% | -18% | 16% | -4% | 10
CCn1c(C(C)NS(=O)(=O)c2ccc(Cl)cc2)n[nH]c1=S (configuration not stated) | 0% | 1% | -17% | -31% | -3% | 6
O=C(/C=C/c1ccccc1Cl)NCc1ccccc1 | 7% | u | 50% | -5% | -3% | 13
CCCC[C@@H]1C[C@H]1C(NC(=O)c1ccc(C(F)(F)F)cc1)c1ccc(C(=O)OC)cc1 (some centres not stated) | -5% | x | x | 1% | x | x
CCOC(=O)c1c(C)oc2c1C(=O)c1ccccc1C2=O | -22% | 7.3µM* | -93% | u | -8% | -81*
COc1cccc(OC)c1C(=O)OCC(=O)N(C)c1ccccc1 | 3% | 0% | 14% | 0% | -3% | 9
CCN(CC)c1ccc(C(=C2C=CC(=[N+](CC)CC)C=C2)c2ccccc2)cc1 | 35µM* | x | -85% | 2.5µM* | x | 1

Compound activity as filed in PubChem.
